# Results taken from PubChem BioAssay AID588342 (National Center for Advancing Translational Sciences (NCATS), 2011).
# Hit rate of the full screen: of about 360,000 compounds, about 25,000 (6.9%) were called active. A call without a number means that no potency is given here. Not shown: some 9% with an inconclusive outcome. The call rests on the fitted dose curve; in most records, active means well fitted inhibition curve with a large enough effect; inconclusive means small, poorly fitted or top-dose-only effect; inactive means flat fitted curve, though single readings scatter. This excerpt belongs to a sample that is enriched for actives.
# Target: Luciferin 4-monooxygenase (Photinus pyralis) (UniProt P08659)
# Sequence (P08659 whole entry, looked up): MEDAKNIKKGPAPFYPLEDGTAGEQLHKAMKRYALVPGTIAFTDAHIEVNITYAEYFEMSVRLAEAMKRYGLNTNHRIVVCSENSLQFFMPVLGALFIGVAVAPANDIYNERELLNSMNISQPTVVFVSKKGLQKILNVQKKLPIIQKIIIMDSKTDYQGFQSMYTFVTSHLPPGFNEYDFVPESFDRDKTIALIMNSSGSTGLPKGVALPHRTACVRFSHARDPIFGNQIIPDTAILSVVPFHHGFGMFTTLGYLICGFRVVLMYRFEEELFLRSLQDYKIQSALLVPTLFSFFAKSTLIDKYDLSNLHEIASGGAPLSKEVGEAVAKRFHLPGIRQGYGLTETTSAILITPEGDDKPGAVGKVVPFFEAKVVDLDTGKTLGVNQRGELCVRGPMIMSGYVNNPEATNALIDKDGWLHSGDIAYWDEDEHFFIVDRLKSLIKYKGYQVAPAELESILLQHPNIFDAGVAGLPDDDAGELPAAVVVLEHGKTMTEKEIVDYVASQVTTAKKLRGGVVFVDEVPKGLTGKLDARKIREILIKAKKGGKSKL
# Test: qHTS profiling assay for firefly luciferase inhibitor/activator using purifed enzyme and Km concentrations of substrates (counterscreen for miR-21 project); further: nearly all actives have a fitted effect of over 55% in size
# Details: purified FLuc, luminescence inhibition; series mostly up to 57.5 µM
# How it was run: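 Biochemical qHTS of compounds, final roughly 60 µM downward over six points, against 10 nM purified firefly luciferase using Km concentrations of substrates (10 uM D-luciferin, 10 uM ATP) in Tris acetate pH 7.5 buffer; luminescence output.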
# Potency means the concentration at half of the fitted maximal effect.
row,SMILES,Potency
1,O=C(CCS(=O)(=O)c1cc(Br)cc2c1N(C(=O)C1CC1)CC2)Nc1ccc(C(F)(F)F)cc1,inactive
2,O=C1N=C(N2CCc3ccccc3C2)S/C1=C\c1ccc(O)cc1,16.9 µM (active)
3,CCc1ccc(-c2cc3c(=O)n(CC(=O)NCCCN4CCN(Cc5ccccc5)CC4)nc(C)n3n2)cc1,8.49 µM (active)
4,COc1ccc(-c2nnn(Cc3nc(N)nc(N4CCCCC4)n3)n2)cc1,inactive
5,COc1cccc(C2=CC(=O)C[C@H](c3ccc(OC)c(OC)c3)C2)c1,inactive
6,CC(C)OCCCNc1ncnc2c1[nH]c1ccc(F)cc12,15.1 µM (active)
7,CCOC(=O)c1sc(NC(=O)c2sc(C)nc2C)nc1C,6.01 µM (active)
8,Cc1nnsc1C(=O)NCc1c(F)cccc1Cl,inactive
9,O=C(CCc1nc(CN2CCN(S(=O)(=O)c3ccc(Br)cc3)CC2)no1)N1CCCCC1,inactive
10,COc1ccc(NC(=O)c2cn(-c3ccccc3)nc2SC)cc1,15.1 µM (active)
11,COc1ccc(CSc2nnnn2-c2ccc(C(=O)O)cc2)cc1,inactive
12,CC(=O)c1ccc(N2CCN(C(=O)CCc3ccccc3)CC2)cc1,inactive
13,Cc1c(NS(=O)(=O)c2ccc(Cl)cc2)c(=O)n(-c2ccccc2)n1C,inactive
14,O=[N+]([O-])c1ccccc1NCc1ccccc1Cl,inactive
15,Cc1cccc(NC(=O)Cn2cc(S(=O)(=O)Cc3ccccc3Cl)c3ccccc32)c1,inactive
16,CC(=O)c1ccc(NC(=O)c2cc(-c3cccs3)on2)cc1,inactive
17,CC1CCN(S(=O)(=O)c2ccc3c(c2)N(CC(=O)NCCc2ccccc2)C(=O)CO3)CC1,inactive
18,COC(=O)c1ccc(CSc2nc3ccccc3c(=O)n2-c2cccc(OC)c2)o1,inactive
19,COC(=O)C1C(=O)c2c([nH]c(C(=O)OCCSC)c2C)CC1C (centres undefined),7.57 µM (active)
20,COc1cc(NC(=O)CN2CCN(S(=O)(=O)c3ccc(Br)cc3)CC2)cc(OC)c1,inactive
21,CC(C)c1ccc(NC(=O)Cn2ncc3ccccc32)cc1,10.7 µM (active)
22,CCOC(=O)CCNC(=O)N1CCCC(C(=O)c2ccccc2SC)C1 (centres undefined),inactive
23,CC(Sc1ncnc2c1cnn2-c1ccccc1)C(=O)Nc1ccc(N2CCOCC2)cc1 (centres undefined),inactive
24,COc1ccc(OC)c(NC(=O)C2CCN(S(=O)(=O)c3ccc(C)cc3)CC2)c1,inactive
25,O=C(CC(=O)N/N=C\c1cccc(Cl)c1Cl)NCc1ccccc1,inactive
26,CCCc1cc(=O)[nH]c(SCc2cc(=O)oc3c(C)c(C)ccc23)n1,inactive

row,SMILES,Potency
1,Fc1ccc(CSc2nnc(-c3cc4c(s3)-c3ccccc3CC4)o2)cc1,inactive
2,Cc1ccc(-n2ncc(C(=O)N(C)Cc3ccccc3)c2-n2cccc2)cc1,inactive
3,Cc1nnc(NC(=O)c2ccc3nccnc3c2)s1,15.1 µM (active)
4,Oc1ccccc1-c1cc(-c2ccc(Cl)cc2)n[nH]1,0.953 µM (active)
5,Cc1ccc(S(=O)(=O)N(C)C)cc1NC(=O)c1ccc(-n2cncn2)c([N+](=O)[O-])c1,inactive
6,CC(=O)c1cccc(NC(=O)CSc2nc3c(c(=O)[nH]2)CCC3)c1,inactive
7,CCOc1ccccc1NC(=O)Cn1c(=O)n(-c2cccc(C)c2)c(=O)c2c1c1cc(OC)ccc1n2C,inactive
8,CCC(Oc1ccccc1C)C(=O)Nc1ccc(S(=O)(=O)Nc2cc(C)on2)cc1 (centres undefined),inactive
9,Fc1cc(F)c2nc(Nc3nc4c(F)cccc4s3)sc2c1,4.78 µM (active)
10,Cc1csc2nc(COC(=O)c3ccc(NC(=O)COc4ccccc4F)cc3)cc(=O)n12,inactive
11,COc1ccc(N2CCN(C(=O)COc3ccc4c(C)cc(=O)oc4c3)CC2)cc1,inactive
12,O=C1N/C(=C/c2cccs2)C(=O)N1Cc1ccc(F)cc1,inactive
13,Nc1[nH]c(=S)nc2nc(-c3ccccc3)c(-c3ccccc3)nc12,inactive
14,O=C1N=C(N2CCOCC2)S/C1=C\C=C/c1ccccc1,10.7 µM (active)
15,COc1ccc(CCNC(=O)c2cc3cccc4c3n2CC(C)S4)c(OC)c1OC (centres undefined),inactive
16,O=C(O)c1ccc(/C=N/NC(=S)NCc2ccccc2)cc1,inactive
17,O=C(CSc1nccn1Cc1ccc(Cl)cc1)NCc1ccccc1,inactive
18,Cn1cccc1C(=O)N1CCc2ccccc2C1,inactive
19,COC(=O)c1c(NC(C)=O)sc(C(=O)Nc2ccccc2OC)c1C,inactive
20,CC(=O)Nc1nc2ccccc2n1Cc1ccc(C)cc1,inactive
21,O=C(NNC(=O)c1ccc(Cl)cc1Cl)c1cccs1,12 µM (active)
22,Cc1ccc(-n2c(CNc3ccc(F)cc3)nnc2SCC(=O)N2CCOCC2)cc1,inactive
23,Cc1ccsc1CN(C(=O)c1oc2ccc(Br)cc2c1C)C1CCS(=O)(=O)C1 (centres undefined),inactive
24,CCOC(=O)c1sc(NC(=O)C2CSC3(C)CCC(=O)N23)nc1C (centres undefined),inactive
25,O=C(Nc1ccccc1)OCc1cn(-c2ccc(Cl)cc2)nn1,inactive
26,COc1ccc(N(CC(=O)Nc2cccc3ccccc23)S(C)(=O)=O)c(OC)c1,inactive

row,SMILES,Potency
1,Cc1cc(C)cc(NC(=O)Cn2c(=O)c3ccccc3n3nncc23)c1,inactive
2,CCOC(=O)C(=O)Nc1nc(-c2ccccc2)c(CC)s1,inactive
3,Cc1ccc(S(=O)(=O)NCCC(=O)Nc2cccc(S(N)(=O)=O)c2)cc1C,inactive
4,O=C(O)COCC(=O)NCc1csc2ccc(Cl)cc12,inactive
5,Cc1ccc(C(=O)Nc2ccc3c(c2)OCO3)cc1S(=O)(=O)N1CCCCC1,16.9 µM (active)
6,Cc1ccc(C(=O)c2c(NC(=O)c3ccncc3)sc3c2CCCC3)cc1,inactive
7,Cc1ccc(NC(=O)CSCC(=O)NC2CCCCC2)cc1,inactive
8,COc1ccc2cc(-c3nc(Cl)c4c5c(sc4n3)CC(C)CC5)c(=O)oc2c1 (centres undefined),inactive
9,CCOC(=O)/C(C#N)=C/c1ccc(N2CCCCC2)cc1,2.69 µM (active)
10,CCCOc1ccc(NC(=O)C2OC3OC(C)(C)OC3C3OC(C)(C)OC23)cc1 (centres undefined),inactive
11,CC(C(=O)N1CCc2ccccc21)N(C)CC(=O)Nc1ccc(F)cc1 (centres undefined),inactive
12,Cc1ccnc(Nc2nc3ccccc3s2)n1,1.9 µM (active)
13,COC(=O)CSc1nc2ccccc2c(=O)n1Cc1ccccc1,inactive
14,O=S(=O)(NCCc1csc(-c2ccccc2)n1)c1cccnc1,inactive
15,Cc1ccccc1-c1nc2scc(CCNC(=O)C(=O)Nc3ccc(F)cc3F)n2n1,inactive
16,CC(C)(C)c1cc(C(=O)N/N=C/c2ccc([N+](=O)[O-])s2)n[nH]1,inactive
17,Cc1cccc(NC(=O)c2cccc(S(=O)(=O)N3CCCC3)c2)n1,inactive
18,COc1cccc2c(N/N=C/c3ccco3)cc(C)nc12,inactive
19,COc1ccc(C(=O)/C=C/c2ccc(-c3ccccc3)cc2)cc1CSCC(=O)O,inactive
20,CCNC(=O)CC1C(=O)N(c2ccc(F)cc2)C(=O)N1Cc1ccc(C)cc1 (centres undefined),inactive
21,CCOCCCNC(=O)c1cn(CC)c2ccc(S(=O)(=O)N3CCc4ccccc4C3)cc2c1=O,inactive
22,COc1ccc(OC)c(CNC(=O)Cn2nc(C)c3c(C)n(-c4ccccc4)nc3c2=O)c1,inactive
23,Cc1ccc(NC(=O)COc2ccc(/C=C3/NC(=O)NC3=O)cc2)cc1,inactive
24,O=C(NNC(=O)C1CCC1)c1ccccc1,inactive
25,O=C(Nc1c(-c2ccc(F)cc2)nc2ccccn12)c1cccc(F)c1,inactive
26,Cc1ccc(C)c(NC(=O)Cn2ccn(-c3ccc(F)cc3)c(=O)c2=O)c1,inactive

row,SMILES,Potency
1,O=C(Nc1ccccc1Cl)Nc1cccc2cccnc12,12 µM (active)
2,CCOC(=O)CSc1nnc(NC(=O)c2cccc(S(=O)(=O)N3CCCCC3)c2)s1,inactive
3,O=C(NCCNc1ccc([N+](=O)[O-])cc1Cl)c1ccccc1F,inactive
4,CN(C)S(=O)(=O)c1cccc(C(=O)OCC(=O)N2CCCC2=O)c1,inactive
5,O=C(NCCc1ccccn1)c1cccnc1Oc1ccc(Cl)cc1,inactive
6,CNc1nc2c(C)cccn2c(=O)c1C=Nc1ccc(OC)cc1,12 µM (active)
7,O=C(Nn1cnc2ccccc2c1=O)c1ccc(F)cc1Cl,13.5 µM (active)
8,O=C(c1cc(-c2cccs2)on1)N1CCCCC1,23.9 µM (active)
9,COCCN(C(=O)CCC(=O)Nc1ccccn1)C(C(=O)NCCC(C)C)c1ccc(OC)cc1 (centres undefined),inactive
10,CN1C(C(=O)NCc2ccco2)CC2Cn3c(nc4ccccc43)C21 (centres undefined),inactive
11,COc1cc(OC)c(OC)cc1/C=C/c1nc2cc3ccccc3cc2c(=O)n1-c1ccc(F)c(Cl)c1,inactive
12,O=C(CSc1ccc(-c2ccco2)nn1)Nc1cccc(F)c1,12 µM (active)
13,O=C(CCNS(=O)(=O)c1ccccc1)NCCCc1ccccc1,inactive
14,Cc1nnc(SCC(=O)N2CCN(c3ccccc3)CC2)n1-c1ccccc1,inactive
15,Cc1ccc(-c2noc(-c3nnn(-c4cccc(C(F)(F)F)c4)c3N)n2)cc1,inactive
16,O=C(/C=C/c1c(F)cccc1Cl)Nc1nn[nH]n1,inactive
17,Cc1ccc2c(=O)cc(C(=O)Nc3sc4c(c3C(=O)NCc3cccnc3)CCCC4)oc2c1,inactive
18,CC(C)c1ccc(OCC(=O)N(Cc2ccc(N(C)C)cc2)C2CCS(=O)(=O)C2)cc1 (centres undefined),inactive
19,O=C(NC1CCCC1)C(NS(=O)(=O)c1ccc(Br)s1)c1ccccc1 (centres undefined),inactive
20,CCOc1ccc(C(=O)CCC(=O)NC2=NCCS2)cc1,inactive
21,COc1ccc(Cl)cc1NC(=O)CSc1nc(=O)[nH]c2c1CCCC2,inactive
22,O=C(CCN1C(=O)c2ccccc2C1=O)NCCCn1ccnc1,inactive
23,CC[C@H](C)C(=O)N[C@H]1CCCN1C(=O)/C=C/c1ccccc1,inactive
24,Cc1nn(C)cc1S(=O)(=O)N1CCN(c2ccc(F)cc2)CC1,inactive
25,Brc1ccc(-c2csc(N/N=C/c3ccc4c(c3)OCO4)n2)cc1,inactive
26,COCCn1cnnc1SCC(=O)Nc1cccc(S(=O)(=O)N2CCCCC2)c1,inactive
